# Hits are enriched below; roughly 19% of the tested compounds scored in any of these assays.
# DT40 TDP1 CPT – DT40-hTDP1 cell growth loss with CPT; hit rate 12% among 420,000; chicken DT40 Tdp1-/-;hTDP1 cells + 20 nM CPT, ATP luminescence, 48 h; AID 686979; Potency, µM (titrated, usually from 46.2 µM), for the others: top-dose activity change, negative = growth inhibition, most hits filed as inhibitors; also: potency is read from the fitted curve at half-maximal effect; nearly all actives have a fitted effect of over 55% in size
#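 Chicken DT40 Tdp1-/- cells complemented with human TDP1, 400 cells/well, exposed to compounds plus 20 nM camptothecin for at least 48 h at 37 C; viability read as ATP content by CellTiter-Glo luminescence.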
# TDP1 cell noCPT – qHTS for Inhibitors of human tyrosyl-DNA phosphodiesterase 1 (TDP1): qHTS in cells in absence of CPT. Potency, µM (titrated, usually from 46.2 µM), for the others: top-dose activity change, negative = growth inhibition, usual class: inhibitors. DT40 Tdp1-/- hTDP1 cells, no CPT, ATP luminescence, 48 h. hit rate 15% among 420,000. AID 686978, 2013; also: potency is read from the fitted curve at half-maximal effect; nearly all actives have a fitted effect of over 55% in size
#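 Stably hTDP1-transfected Tdp1-null chicken DT40 cells were treated with library compounds minus camptothecin and grown for at least 48 hr at 37 °C, after which cellular ATP was quantified by luminescence.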
# uPA generation – cell surface uPA generation inhibition; Potency, µM (series often up to 38.3 µM), for the others: at the top dose activity change, negative = inhibition, hits mostly inhibitors; hit rate 0.31% among 330,000; cell surface uPA generation assay, qHTS; AID 540303; active = well fitted inhibition curve with a large enough effect; inconclusive = small, poorly fitted or top-dose-only effect; inactive = no such curve, though single readings can be large or run the other way; tested in mouse RAW 264.7 cells; also: potency is read from the fitted curve at half-maximal effect; nearly all actives have a fitted effect of over 55% in size
# HT1080 IDH1KD tx – toxicity to HT-1080 IDH1 knockdown cells (counter line). HT-1080 IDH1 knockdown viability, ATP luminescence, 48 h. Potency, µM (titrated, usually from 46.1 µM), for the others: at the highest dose activity, negative = toxicity, usual class: cytotoxic. hit rate 2% among 360,000. AID 686971;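 also: potency is read from the fitted curve at half-maximal effect; 0% = DMSO wells and -100% = cell-free medium wells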
#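 HT-1080-IDH1KD cells (IDH1 knocked down), 750/well in RPMI with 5% FBS, treated with compound 48 h at 37 degrees C. Viability by CellTiter-Glo luminescence, normalised to DMSO and no-cell wells; concentration-response curves classed.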
# HT1080NT lethal – kills 2HG-producing HT-1080-NT fibrosarcoma cells; AID 686970; hit rate 1.6% among 360,000; Potency, µM (titrated, usually from 46.1 µM), for the others: at the top dose activity, negative = less viability, hits mostly cytotoxic; HT-1080-NT fibrosarcoma viability, CellTiter-Glo ATP luminescence, 48 h;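 also: NT is the 2HG producing partner of a matched IDH1 knockdown line; potency is read from the fitted curve at half-maximal effect; 0% = DMSO-treated cells and -100% = media-only wells without cells; nearly all actives have a fitted effect of over 55% in size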
#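 Fibrosarcoma NT cells, 750 per well in 5% FBS RPMI, were exposed to compound for 48 hours. Viability: CellTiter-Glo luminescence.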
# IL1B secr inh – inflammasome signaling inhibition, IL-1 beta readout; THP-1 LPS/ATP IL-1B secretion, AlphaLISA, 16 h; hits give low values; activity change, % at 57.5 µM; hit rate 4.7% among 360,000; AID 743279; in the data active = activity change below about -50%; inconclusive = mostly about -30% to -49%
#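 THP-1 cells pretreated 1 hr with compounds (up to 57.5 uM final), then stimulated with LPS (250 ng/mL final) plus ATP (1.25 mM final); secreted IL-1B measured by AlphaLISA after 16 hr, decreased signal indicating inhibition.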
# Numbers without * were called inactive; ? = inconclusive; / = no result given; ! = a repeat was not active; [ ] = remark or other dose. Unless noted, calls follow the shape of the dose curve; as a rule, active = well fitted curve in the direction sought with a large enough effect; inconclusive = small, poorly fitted or top-dose-only effect, or another doubt; inactive = no such curve, though single readings can be large; an effect the other way counts as inactive or inconclusive. Unless noted, % is scaled to controls: 0 for no effect and ±100 for the full control effect.
SMILES,DT40 TDP1 CPT,TDP1 cell noCPT,uPA generation,HT1080 IDH1KD tx,HT1080NT lethal,IL1B secr inh
COc1cc(-c2cccs2)cc(=O)c2c(C)oc(C)c12,13µM*,23µM*,2%,12%[9.24 µM],-8%,?
CC(C)c1ccc(NC(=O)CSc2nc(=O)n(CCN3CCOCC3)c3c2CCC3)cc1,-16%,-13%,-7%,2%,10%,-8
O=c1c2cc3c(nc2[nH]c(=S)n1-c1ccccc1)CCCC3,-3%,1%,6%,27%,10%,35
COc1cc(CN2CCc3ccccc3C2)cc([N+](=O)[O-])c1O,6%,2%,-3%,7%,3%,11
CN(Cc1ccccc1)C(=O)c1[nH]cnc1C(=O)N[C@@H](CCCCNC(=O)OC(C)(C)C)C(=O)OC(C)(C)C,16µM*,?,6%,-6%,-2%,?
O=C(CSCSCC(=O)Nc1ccc2c(c1)OCO2)Nc1ccc2c(c1)OCO2,15µM*,?,-16%,?,?,-7
COc1cc(/C=N\NC(=O)CNC(=O)C2COc3ccccc3O2)ccc1O (stereo not drawn),?,-2%,1%,4%,1%,17
CCN(CC)CCn1c(NCc2cccc(OC)c2)nc2ccccc21,?,?,3%,3%,-4%,?
CCCCCN(C(=O)CCC(=O)OCC(=O)c1ccc(C(C)CC)cc1)c1c(N)n(CCCC)c(=O)[nH]c1=O (stereo not drawn),?,?,-5%,-14%,?,-68*
O=C(Nc1cc2ccc(O)cc2oc1=O)c1ccc(F)cc1,-12%,?,/,/,/,/
CC(C)Oc1ccc(CC2CCC(=O)N(C)C2=O)cc1 (stereo not drawn),27%,-13%,-1%,17%,?,12
CN(C)CCN(Cc1cccs1)c1ccccn1,?,24µM*!,-8%,-16%,-13%,-9
S=C(c1ccc2c(c1)OCO2)N1CCN(c2cccc(Cl)c2)CC1,3.7µM*,4.1µM*,-20%,3.3µM*,?,31
O=C(COc1ccccc1)Nc1ccccc1Cl,-11%,-10%,-14%,10%,12%,-2
CSc1ccccc1C(=O)NC1CCCc2ccccc21 (stereo not drawn),?,?,-1%,-13%,-11%,-23
CNc1cccc(-c2c(OC)cccc2OC)n1,?,?,/,-2%,-27%,27
Cc1c(CCOC(=O)C23CC4CC(CC(C)(C4)C2)C3)sc[n+]1Cc1ccccc1,4.1µM*,2.9µM*,-4%,23µM*,?,-26
CC(C)(C)c1ccc(S(=O)(=O)Nc2cccnc2)cc1,?,?,/,-21%,3%,9
Cc1ccc(C(=O)Nc2cccc(C(=O)NC3CCCCC3)c2)cc1,23µM*,?,-9%,?,-30%,-26
COc1ccc(-c2csc(NC(=S)NC(=O)c3cc4ccccc4o3)n2)cc1Br,-12%,4%,1%,21%,3%,-12
COP(=O)(OC)c1ccc(NCc2cc(O)ccc2O)cc1,4.6µM*,4.1µM*,1%,0%,-1%,0
Cc1ccccc1-n1ncc(C(C)NS(=O)(=O)c2ccccc2Cl)c1C (stereo not drawn),?,?,-8%,3%,3%,24
CCN(CC)CC(=O)Nc1c(C)cccc1C,6%,1%,11%,17%,?,-6
Cc1ccc(OCCNC(=O)CCNC(=O)c2ccc(Cl)cc2)cc1,-10%,-20%,10%,-1%,-9%,-11
COc1ccc(NC(=O)c2c(NC(=O)Cc3ccccc3)sc3c2CCCC3)cc1,-10%,-21%,/,/,/,/
SMILES,DT40 TDP1 CPT,TDP1 cell noCPT,uPA generation,HT1080 IDH1KD tx,HT1080NT lethal,IL1B secr inh
Cc1cc(NCc2ccccc2)c2ccccc2n1,21µM*,21µM*,-28%,-21%,-15%,?
CCOc1ccc(S(=O)(=O)N2CCCCC2)cc1NC(=O)Cc1ccc(OC)cc1,?,?,/,-5%,-6%,-1
O=C(COC(=O)c1ccccn1)Nc1ccc(S(=O)(=O)N2CCOCC2)cc1,-4%,-7%,5%,1%,8%,-3
CCNC(=S)N(CCc1c(C)[nH]c2ccc(Cl)cc12)Cc1ccco1,?,?,4%,?,?,-59*
O=C(C[C@@H]1C/C=C\C[C@@H](Cc2ccc(F)cc2)C(=O)OCCNC1=O)N[C@H](CO)Cc1ccccc1,21µM*,18µM*,-14%,-3%,-8%,-19
O=c1cc(CSc2ccccc2)[nH]c2ccccc12,26µM*,?,-8%,7%,-1%,15
CCOC(=O)N1CCC(N(CCCOC)C(=O)Nc2cccc(OC)c2)CC1,?,?,-2%,4%,2%,23
Cn1c(=O)c2c(nc3n2CC(O)CN3c2ccc(O)cc2)n(C)c1=O (stereo not drawn),7%,5%,2%,7%,1%,19
Cc1cccc(N2CCN(C(=O)CSCc3c(C)noc3C)CC2)c1C,21µM*,7.3µM*,-5%,?,4%,-14
COc1ccc(C(=O)N2CCC3(CCCN(C(=O)NC(C)C)C3)CC2)cc1,4%,-2%,/,/,/,/
CCCNC(=O)C1(C)CCN(C(=O)c2ccc3sccc3c2)C1 (stereo not drawn),-12%,-7%,/,0%,-2%,11
CCn1c(C(=O)N2CCC(C(=O)N3CCN(c4cc(C)ccc4C)CC3)CC2)cc2sccc21,23µM*,16µM*,/,/,/,/
CN1CCC2(CC1)CCN(C(=O)c1cccc(F)c1)CC2,21%,-1%,/,/,/,/
O=C(Nc1cccnc1)c1ccc(COc2cc(Cl)ccc2Cl)o1,?,18µM*,-2%,23µM*,?,-2
Cc1ccc(C2N=C(Nc3nc4ccccc4o3)NC3=C2C(=O)CC(C)(C)C3)cc1 (stereo not drawn),7.1µM*,4.5µM*,/,/,/,/
CCN(CC)c1nc(C#N)nc(N(CC)CC)n1,?,-16%,-3%,-1%,1%,1
OCCc1ccc(O)c(-n2nc3ccccc3n2)c1,2%,2%,-1%,-8%,13%,-14
O=C1[C@H]2[C@@H](c3ccc(C(F)(F)F)cc3)N[C@]3(CCCN(Cc4ccc(C(F)(F)F)cc4)C3=O)[C@H]2C(=O)N1Cc1ccccc1,18µM*,18µM*,/,?,-17%,?
C=CCN(CC=C)S(=O)(=O)c1ccc2nc(NC(=O)C(C)C)sc2c1,5.8µM*,2.6µM*,-17%,7.3µM*,3.7µM*,28
